# Assay results reported in PubChem BioAssay (NCI).
# About 79,000 compounds went through this panel and 15% of them were active in at least one assay; those are over-represented in the sample as a whole. A number with no mark means an inactive call. The source made the active and inactive calls. Rule as the data show it: active = growth inhibition above about 70%; inactive = the rest.
# Legend:
# [1] = NCI Yeast Anticancer Drug Screen. Data for the rad50 strain (AID 155);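 also: 0% = growth of vehicle-only cultures of the same strain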; conditions: S. cerevisiae rad50 strain growth inhibition; at 50.0 µM; stronger effect = higher value
# Summary of the method: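 Yeast carrying a defined DNA repair defect were exposed to test compounds, and growth was compared with vehicle-treated controls to give percent inhibition.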
# [2] = NCI Yeast Anticancer Drug Screen. Data for the mec2-1 strain (AID 157); conditions: S. cerevisiae mec2-1 strain, at 50.0 µM, stronger effect = higher value
# Summary of the method: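 Each compound was tested on mec2-1 yeast, a strain altered in DNA damage repair or cell cycle control. Growth inhibition is reported relative to vehicle.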
# [3] = NCI Yeast Anticancer Drug Screen. Data for the sgs1 mgt1 strain (AID 161);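 also: 0% = growth of cultures given vehicle only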; conditions: S. cerevisiae sgs1 mgt1 strain, at 50.0 µM, stronger effect = higher value
# Summary of the method: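 Inhibition of yeast growth, normalised to vehicle-treated controls, is reported for a strain bearing genetic alterations in DNA damage repair.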
# [4] = NCI Yeast Anticancer Drug Screen. Data for the cln2 rad14 strain (AID 165);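 also: 0% = growth equal to vehicle treated cultures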; conditions: S. cerevisiae cln2 rad14 strain, at 50.0 µM, stronger effect = higher value
# Summary of the method: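 Test compounds were added to cln2 rad14 yeast cultures; inhibition of growth was then determined by comparison with vehicle treatment.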
# [5] = NCI Yeast Anticancer Drug Screen. Data for the bub3 strain (AID 167); conditions: S. cerevisiae bub3 mutant strain, at 50.0 µM, stronger effect = higher value
# Summary of the method: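 Compounds were applied to a genetically altered yeast strain carrying a cell-cycle control defect. Growth inhibition was scored against vehicle-treated controls.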
# [6] = NCI Yeast Anticancer Drug Screen. Data for the mlh1 rad18 strain (AID 175); conditions: S. cerevisiae mlh1 rad18 strain growth inhibition; at 50.0 µM; stronger effect = higher value
# Summary of the method: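 Inhibition values reflect reduced growth of mutant yeast versus vehicle-treated controls following compound exposure; the mutations affect DNA damage repair.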
SMILES,growth inhibition [1],growth inhibition [2],growth inhibition [3],growth inhibition [4],growth inhibition [5],growth inhibition [6]
Nc1nc(Sc2ccc([N+](=O)[O-])c3nonc23)c2ncn(C3OC(CO)C(O)C3O)c2n1 (stereo not given),-0.7%,-11.3%,3%,26.6%,-6.3%,11.9%
Nc1ccc(CCCCc2ccc(Cl)cc2Cl)cc1,98.2% (active),98.2% (active),98.5% (active),98.1% (active),98% (active),98% (active)
COc1ccc(C2OC3=C(Nc4ccc([N+](=O)[O-])cc4N3)C2=O)cc1OC (stereo not given),-9.75%,-24.2%,-16.1%,-3.7%,-32.5%,-0.7%
Fc1ccc(N=Cc2ccc(C=Nc3ccc(F)cc3)cc2)cc1,20.9%,30.1%,18.7%,10.2%,38%,27.2%
C[N+](C)(C)CC(=O)N/N=C(/Cc1nc2c3c(ccc2[nH]c1=O)C(=O)c1ccccc1C3=O)C(=O)Nc1ccc(Cl)c(Cl)c1,1.05%,-6.8%,-7.8%,18.8%,7.5%,30.9%
CCCCCCCCCCCCSCCSCCC,-19.1%,-10.7%,1%,-14.6%,-7.35%,4.5%
Cc1ccc2c(c1)C(C)(C)C(C)C2(C)C (stereo not given),-3.05%,-8.2%,-13.8%,-19.9%,9.25%,21.3%
C[N+](C)(C)/N=C(/c1ccccc1)C1CCCCC1,-20.2%,-2.1%,-4.35%,-43.5%,0.4%,7.7%
CC(C)(C)OC(=O)Cn1ncn(NC(=O)Cc2ccccc2)c1=O,-20.5%,-24.5%,-21.4%,-56.2%,-38.2%,-0.1%
Cc1cc(=O)oc2cc(OCCCOc3ccc4c(C)cc(=O)oc4c3)ccc12,19.1%,5.45%,-2.1%,-4.1%,-5.2%,13.3%
CC1=CC(=O)OC(=O)/C1=C/c1ccc(N(C)C)cc1,-11.2%,33.8%,-7.65%,19.7%,23%,-9.4%
CC1CC(=O)Oc2ccccc21 (stereo not given),35.5%,5.7%,3.8%,-3.35%,5.95%,1.5%
CCOC1(C)Oc2cc3c(cc2C(c2cc(OC)c(OC)c(OC)c2)C1C)OCO3 (stereo not given),12.4%,1.55%,-6.75%,-29.4%,1.4%,32.5%
[O-]c1c[n+](-c2ccc3c(c2)OCO3)no1,3.2%,-3.25%,-0.25%,-16.4%,7.3%,13.7%
Cn1c(=O)c2[nH]c(=S)n(CC3CCCCC3)c2n(C)c1=O,-1.95%,-3.55%,-8.4%,-29%,0.1%,17.4%
C[Si](C)(C)C#CCOC=C1CC1,26%,-39.5%,-27.2%,9.15%,-11.7%,-34.5%
O=C(Nc1cccc2ccccc12)OCCBr,6.85%,-9.95%,3.25%,7%,-10.2%,-7.4%
COC1CC(N=[N+]=[N-])C(OC(=O)c2ccccc2)C(CBr)O1 (stereo not given),22.4%,18.1%,22.6%,-4.4%,7.4%,19.6%
Cc1[nH]c2cc([N+](=O)[O-])ccc2c1C,0.45%,-35.2%,-10.1%,21.8%,1.3%,-0.5%
CCOC(=O)c1sc(SC)nc1NC(=O)c1ccc(Cl)cc1,-26.6%,19.8%,-49.6%,0.7%,-2.55%,-24.7%

SMILES,growth inhibition [1],growth inhibition [2],growth inhibition [3],growth inhibition [4],growth inhibition [5],growth inhibition [6]
COc1ccc2c(c1)N(CC(C)CN(C)C)c1ccccc1S2 (stereo not given),0.75%,25.7%,-0.95%,-3.75%,39.5%,11.4%
CC(N)(C(=O)O)c1ccccc1 (stereo not given),-2.45%,-2.45%,18.6%,-25.2%,-13.9%,-21.4%
O=C1CCC(=O)N1c1ccc([I+]c2ccc(N3C(=O)CCC3=O)cc2)cc1,32.5%,6.65%,12.7%,15.1%,-0.8%,14.4%
O=C1COc2cccnc2N1,12.7%,-2.05%,19.5%,2.2%,14.7%,14.7%
CCCCN=C(OC1C=CCCC1)SC (stereo not given),-12.8%,-25.6%,-14.6%,9.95%,-4.7%,-7.7%
CCN(CC)CCNc1nnc(NCCN(CC)CC)c2cc3ccccc3cc12,3.75%,21%,-10.1%,-4.45%,-0.25%,6.8%
CCOC(=O)c1ccc(NC(=O)CCCCl)cc1,6.15%,-14.2%,-8.75%,8.55%,12.7%,-24.3%
O=P(O)(O)CN1CCN(CP(=O)(O)O)CCN(CP(=O)(O)O)CCN(CP(=O)(O)O)CC1,-39.9%,-16.8%,-8.75%,12.1%,-0.05%,-19.1%
O=C(O)C(Br)C(Br)C(=O)Nc1ccc(F)cc1 (stereo not given),99.7% (active),99.7% (active),99.7% (active),98.3% (active),99.7% (active),99.3% (active)
C[C@H]1C(=O)CCC2[C@]3(C)CCC4(CO)[C@@H]5CC(C)(C)C(=O)C[C@]5(C)CC[C@]4(C)C3CC[C@@]21C (stereo not given in full),-26.5%,-25.6%,-28.1%,3.35%,-40.9%,0.4%
CCOC(CN(CC)CC)OCC,-6.75%,-27.6%,-5.15%,7.2%,-21.8%,2.15%
CCN(CC)C(=S)Nc1ccc(-c2cc3ccc(O)cc3oc2=O)cc1,-6.95%,11.6%,-5.45%,32.9%,18.2%,6.15%
CCSC1OC(C(O)CO)C(O)C1NC(=O)C(F)(F)F (stereo not given),5.65%,6.05%,1.5%,1.1%,32%,12.8%
COC(=O)C(C(=O)C(N)=O)c1csc(-n2nc(-c3ccccc3)cc2-c2ccccc2)n1 (stereo not given),-1.5%,-13.4%,-13.8%,10.2%,30.2%,-7.2%
CCOC(=O)c1c(-c2ccc(OC)cc2)c(C#N)c(=S)n(C2OC(COC(C)=O)C(OC(C)=O)C(OC(C)=O)C2OC(C)=O)c1-c1ccccc1 (stereo not given),-4.6%,0.05%,-3.2%,21.6%,11.9%,13.4%
COc1cc(Cl)ccc1NC(=O)Oc1ccc(C=O)cc1OC,3.8%,10.2%,6.75%,9.85%,17.9%,10.8%
O=C(OCC(COC(=O)c1ccccc1)OC(=O)c1ccccc1)c1ccccc1,-7.15%,2.15%,8.8%,-24.6%,38.8%,0.65%
C/C=C/C1N(C)CCCN1C,-2%,-7.55%,-7.25%,18%,-25.9%,8.55%
Nc1ccc2cc(S(=O)(=O)O)ccc2c1,3.95%,14.9%,-21.1%,-3.95%,0.95%,-6.05%
Oc1ccc(C=NCCN=Cc2ccc(O)cc2)cc1,9.55%,-17.4%,-14.8%,-24.2%,5.1%,12.1%
